# TDP1 cell noCPT = qHTS for Inhibitors of human tyrosyl-DNA phosphodiesterase 1 (TDP1): qHTS in cells in absence of CPT; Potency, µM (doses to about 46.2 µM), inactives show at the top dose activity change, negative = growth inhibition, actives largely listed as inhibitors; 420,000 tested, 15% active; DT40 Tdp1-/- hTDP1 cells, no CPT, ATP luminescence, 48 h; AID 686978, 2013; note: potency is the fitted concentration of half-maximal effect; % is set by controls: 0 for no effect and ±100 for the full control effect; nearly all actives have a fitted effect of over 55% in size
#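 Chicken DT40 Tdp1-/- cells stably complemented with human TDP1 were seeded at 400 cells/well with DMSO in place of 20 nM camptothecin. After compound pinning, cells grew at least 48 hr at 37 °C; viability read by CellTiter-Glo luminescence.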
# BCR signal inh = chronic active BCR signaling inhibition | ABC-DLBCL IkBa-CBG/CBR reporter, luminescence ratio, 4 h | Potency, µM (top dose mostly 46.1 µM), inactives show at the highest dose activity change, negative = inhibition, most hits filed as inhibitors | 340,000 tested, 0.05% active | AID 493014; active = well fitted inhibition curve with a large enough effect in the signal ratio, with a control signal flat, not every such curve was filed as active; inconclusive = small, poorly fitted or top-dose-only effect, or effect the other way, or a change in a side signal; the % refers to the signal ratio;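 note: potency is the fitted concentration of half-maximal effect; plate controls were basal doxycycline-induced cells for no effect and cells given 10 µM MG132 for full effect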
#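 Compounds up to 46 uM were incubated four hours with TMD8 cells whose green CBG68 luciferase is fused to IkappaBalpha; red CBR luminescence normalised the signal, and concentration-effect curves were fitted to fusion, red and ratio data.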
# DT40 TDP1 CPT = DT40-hTDP1 cell growth loss with CPT. Potency, µM (highest dose often 46.2 µM), for the others: at the highest dose activity change, negative = growth inhibition, usual class: inhibitors. AID 686979. chicken DT40 Tdp1-/-;hTDP1 cells + 20 nM CPT, ATP luminescence, 48 h. 420,000 tested, 12% active; note: potency is the fitted concentration of half-maximal effect; % is set by controls: 0 for no effect and ±100 for the full control effect; nearly all actives have a fitted effect of over 55% in size
#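 Chicken DT40 Tdp1-/- cells stably complemented with human TDP1 were seeded at 400 cells/well in medium containing 20 nM camptothecin, exposed to pin-transferred compounds, and grown at 37 °C for at least 48 hr. Viability was read as ATP luminescence.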
# MCF10A rerep = inducers of DNA re-replication in MCF 10A breast cells; MCF 10A DNA re-replication, Hoechst nuclear intensity, 48 h; Potency, µM (doses to about 46.1 µM), without a hit: at the highest dose activity, positive = re-replication, actives largely listed as activators; 350,000 tested, 2.9% active; note: potency is the fitted concentration of half-maximal effect; % of control where 0% means no effect; nearly all actives have a fitted effect of over 50% in size
# IL-1B inflam inh = blocks inflammasome-driven IL-1 beta release. THP-1 LPS/ATP IL-1B secretion, AlphaLISA, 16 h; stronger effect = lower value. activity change, % at 57.5 µM. 360,000 tested, 4.7% active; in the data active = activity change below about -50%; inconclusive = mostly about -30% to -49%; note: % is set by controls: 0 for no effect and ±100 for the full control effect
#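 Secreted IL-1B measured by AlphaLISA bead assay after 16 h compound exposure of THP-1 cells; compounds (final up to 57.5 uM) added 1 h before LPS (250 ng/mL) and ATP (1.25 mM) stimulation; lower signal means less secretion.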
# SW480 rereplic = induces DNA re-replication in SW480 colon adenocarcinoma cells; SW480 DNA re-replication, Hoechst DNA content imaging, 48 h; Potency, µM (titrated, usually from 46.1 µM), without a hit: at the highest dose re-replication activation, usual class: activators; 340,000 tested, 1.8% active; AID 624297; note: potency is the fitted concentration of half-maximal effect; % of control where 0% means no effect; nearly all actives have a fitted effect of over 55% in size
#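 Hoechst fluorescence of nuclei (405 nm excitation, 500-530 nm emission) measured by plate-scanning imager after 48 hr compound exposure at 37 C; re-replication scored as increased number of nuclei with elevated intensity.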
# Numbers without * were called inactive; ? = inconclusive; . = not tested or not shown. In the library only some 19% were active in any assay of this set; here they are far more common. Unless noted, calls come from the whole dose curve; as a rule, active = well fitted curve in the direction sought with a large enough effect; inconclusive = small, poorly fitted or top-dose-only effect, or another doubt; inactive = no such curve, though single readings can be large; an effect the other way counts as inactive or inconclusive.
SMILES,TDP1 cell noCPT,BCR signal inh,DT40 TDP1 CPT,MCF10A rerep,IL-1B inflam inh,SW480 rereplic
CCOC(=O)C1CCN(C(=O)c2ccc3c(c2)C(=O)N(c2ccccc2C)C3=O)CC1,-20%,5%,-5%,0%,15,-8%
O=C(O)CN(C1CCCCC1)S(=O)(=O)c1ccc(F)cc1,8%,-2%,-3%,1%,-4,2%
c1ccc(CNCCCn2cnc3c(OCc4ccccc4)ncnc32)cc1,23µM*,.,29µM*,?,-12,-1%
C#CCNC(=O)C1=C[C@H](c2csc3ccccc23)C[C@H](OCc2ccc(CO)cc2)O1,16µM*,-5%,?,2.1µM*,-28,?
Cn1c(=O)oc2cc(S(=O)(=O)NC(CC(=O)O)c3cccc(Br)c3)ccc21 (centres undefined),10%,.,29%,.,.,.
CCCSC1=NC2(CCN(C(=O)NC3CCCCC3)CC2)N=C1c1ccccc1,-20%,.,-1%,.,.,.
CC(C)(C)c1ccc(C(=O)Nc2ccc(C(=O)N3CCOCC3)cc2)cc1,21µM*,?,23µM*,-2%,-85*,-6%
CCCCc1nn2c(=O)cc(COC(=O)c3ccc(NC(=O)c4cccs4)cc3)nc2s1,-19%,.,-22%,.,.,.
Cc1cc(-c2ccc(S(=O)(=O)Nc3ccccc3F)s2)on1,?,.,-18%,.,.,.
Cc1cccc(N2CCN(C(=O)CCS(=O)(=O)c3ccc4c(c3)CC(=O)N4C)CC2C)c1 (centres undefined),?,.,16µM*,.,.,.
CCCCC(c1nnnn1CCOC)N1CCN(C(=O)c2ccco2)CC1 (centres undefined),-17%,?,18µM*,-1%,19,-1%
CO/N=C(\C(=O)N[C@@H]1C(=O)N2C(C(=O)[O-])=C(C[N+]3(C)CCCC3)CS[C@@H]12)c1csc(N)n1,.,.,.,-8%,.,-1%
CC(C)OC(=O)CSc1nc(Cc2cccs2)nc2ccccc12,?,14%,-21%,12%,2,?
CC(=O)Nc1nc2ccccc2[nH]1,-7%,1%,17%,-4%,0,0%
Cc1ccc(C(=O)O)cc1NC(=O)c1nsc2ccccc12,0%,.,8%,.,.,.
COc1ccc(-c2ccc(N(C)C)cc2)cc1[C@H]1[C@H]2C=CC[C@@H](C)[C@@H]2C(=O)N1Cc1ccccc1,8.2µM*,2%,12µM*,2%,10,0%
CC(=O)Nc1cccc(C(=O)OCC(=O)N2CCC(c3ccccc3)=N2)c1,-23%,?,-10%,-10%,-20,1%
CCCCCc1ccc(OCCCC[n+]2cccc(C)c2)c(CCCCC)c1,1.2µM*,10%,2.3µM*,?,-96*,?
Cc1ccc(NCC(=O)N/N=C\c2cccc(O)c2)cc1,-2%,-3%,-17%,-2%,-12,-4%
CC(C)c1ccc(C2NC(=S)NC3=C2C(=O)CC(C)(C)C3)cc1 (centres undefined),-5%,-7%,8%,5%,0,0%
CC(C)(C)c1ccc(OCC(=O)N(Cc2ccco2)Cc2ccccc2F)cc1,21µM*,.,?,.,.,.
O=C(CSc1ccccc1)Nc1nc2ccccc2[nH]1,21µM*,?,?,?,26,?
CCOC(=O)C1(S(=O)(=O)c2ccccc2)CCN(Cc2ccc(Cl)cc2)CC1,?,9%,?,6%,-26,6%
CCN(CC)C(=O)c1ccc2nc([C@H]3C[C@H](O)[C@@H](CO)O3)[nH]c2c1,-7%,.,-9%,.,14,.
CCOC(=O)[C@]12CCCC=C1N(Cc1ccc(Cl)cc1Cl)C(=O)[C@H](CC(=O)NCc1cccc3ccccc13)C2,16µM*,.,26µM*,.,?,.
Cc1ccc(-c2nnc(Nc3cccc(Cl)c3)c3ccccc23)cc1S(=O)(=O)NCC1CCCO1 (centres undefined),4.1µM*,.,23µM*,.,.,.

# Screening data from PubChem BioAssay.
